Assay outcomes deposited in PubChem by several laboratories.
This is a sample that favours compounds with a hit; in the whole collection about 3% have one here.
TWEAK Fn14 block – TWEAK-Fn14 signaling inhibition; TWEAK-stimulated Fn14 reporter cells, luciferase luminescence, 8 h; inhibition, % at 10 µM; 360,000 tested, 2% active; in the data active means inhibition above about 50%
LMP1 NFkB inh – Epstein-Barr LMP1 NF-kappaB reporter inhibition | LMP1-induced NF-kappaB luciferase reporter cells, luminescence | inhibition, % at 12.5 µM | 350,000 tested, 0.69% active; in the data active means inhibition above about 41%; inconclusive means no clear call, values can overlap the other calls;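 further: 0% = neutral control wells and 100% = reference inhibitor control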
TRPM1 prom inh – MITF TRPM1 promoter inhibition in SK-MEL-5 cells; SK-MEL-5 TRPM1 promoter luciferase, 24 h; 330,000 tested, 0.83% active; inhibition, % at 12.5 µM;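 active means mean inhibition across replicates of 60% or more, whatever share of single replicates reaches that level; inconclusive means some that reach 60%, reason not given; inactive means mean inhibition across replicates below 60%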
TROY NFkB inh – blocks TROY-dependent signaling in reporter cells; inhibition, % at 10 µM; Q293 LMP1-TROYcd NF-kB luciferase reporter, 4 h; 360,000 tested, 0.98% active;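 active means compounds whose plate-normalised and pattern-corrected inhibition of the luciferase reporter signal at the single screening dose is 50% or more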
LGR2 antag – blocks bursicon-induced cAMP signaling via Drosophila LGR2; 380,000 tested, 0.35% active; AID 720647; HEK293 LGR2, CRE-luciferase, bursicon-stimulated, 4 h; inhibition, % at 9.99 µM;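 active means drop in luminescence signal, shown as inhibition above about 50% in the replicate tests, limit read from the data, passing the limit was not always enough; inconclusive means probably only some replicates passing the limit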;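 further: agonist challenge used bursicon conditioned medium at about half maximal strength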
MITF TRPM1 HTS – increases MITF-driven TRPM1 promoter luciferase signal | SK-MEL-5 TRPM1-promoter luciferase, 24 h; % of positive control, neutral wells = 0 | activation, % at 12.5 µM | 300,000 tested, 0.75% active;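 active means mean activation of at least 80% with every replicate also reaching 80%; inconclusive means mean reaches 80% but some replicate falls short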;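 further: 0% = neutral control wells and 100% = parthenolide positive control wells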
An asterisk follows results filed as active; ? = inconclusive; / = no result shown.

SMILES	TWEAK Fn14 block	LMP1 NFkB inh	TRPM1 prom inh	TROY NFkB inh	LGR2 antag	MITF TRPM1 HTS
CC(=O)c1cccc(OCC(=O)Nc2cc(Cl)ccc2-n2cncn2)c1	-21	-19	-77	-79	-27	84*
CCCCn1c(N)c(-c2nc3ccccc3s2)c2c([N+](=O)[O-])nn(CC)c(=O)c21	-27	-1	-5	8	/	18
CCCCCc1ccc(-c2ccc(OC)cc2)nc1	-34	-39	-101	-26	-100	97*
O=C(Nc1ccc(F)cc1)N1C[C@H]2[C@@H](c3ccccc31)[C@H](CO)N2C(=O)c1ccccc1	/	/	/	/	-10	/
O=[N+]([O-])c1ccc(Sc2nnnn2-c2ccccc2)nc1	/	/	/	/	68*	/
C[C@H](CO)N1C[C@H](C)[C@H](CN(C)C(=O)NC2CCCCC2)Oc2ccc(NC(=O)Cc3ccccc3)cc2C1=O	/	/	/	/	6	/
CCC(=O)N1[C@H](CO)[C@@H](c2ccccc2)C12CN(C(=O)c1cnccn1)C2	/	/	/	/	6	/
C/C(CC(=O)Nc1ccc(Cl)c(C(F)(F)F)c1)=N\NC(=O)c1cnccn1	9	14	-9	-5	-15	10
N#Cc1cccc(-c2ccc3c(c2)[C@@H]2[C@@H](CCN2S(=O)(=O)c2ccccc2F)[C@@H](CO)N3)c1	/	/	/	/	3	/
O=C(Cn1ncc(Cl)c(Cl)c1=O)N1CCc2ccccc21	101*	13	99*	13	70*	-99
O=C(N/N=C\c1cccc(Cl)c1)c1n[nH]c2c1CCCC2	43	-30	-93	24	-82	100*
COc1cccc(-c2ccc3ncnc(NCc4ccc5c(c4)OCO5)c3c2)c1	80*	22	-7	31	/	9
NS(=O)(=O)c1ccc2nc(NC(=O)Nc3ccccc3F)sc2c1	51*	-78	-73	8	-41	68
COc1cc(OC)cc(C(=O)Nc2cccc(-c3ccc(N4CCOCC4)nn3)c2)c1	-7	-9	-101	-31	-48	101*
Cc1cc(N=Nc2ccccc2)cc(C)c1NC(=O)C(F)(F)F	-36	-42	-109	-37	-62	107*
O=C(Nc1ccccc1NC(=O)c1ccco1)c1ccco1	-11	7	3	-15	/	-1
COCC(=O)Nc1ccc2c(c1)[C@H]1C[C@@H](CC(=O)NCc3ccncc3)O[C@@H](CO)[C@H]1O2	/	/	/	/	-2	/
CNC[C@@H]1Oc2c(NS(=O)(=O)c3ccc(OC)cc3)cccc2C(=O)N([C@@H](C)CO)C[C@H]1C	/	/	/	/	-3	/
CO[C@H]1CN(C)C(=O)c2cc(NC(=O)Nc3ccc(F)cc3)ccc2OC[C@@H](C)NC[C@@H]1C	/	/	/	/	-1	/
Cc1cccc(-c2noc(Cc3ccc(Cl)cc3)n2)c1	-22	-35	-67	-35	/	68
Cn1nnnc1SCc1csc(Nc2ccccc2)n1	4	-8	-59	-11	/	58
CCC(=O)N1[C@H](C#N)[C@H](c2ccccc2-c2cccc(C)c2)[C@@H]1CO	/	/	/	/	-9	/
CCn1c(SCC(=O)Nc2nc(-c3ccccc3)cs2)nnc1-c1ccccc1	54*	9	-2	43	/	1
CCc1ccc(CN(C)C(=O)CCc2nc3ccccc3n(-c3ccc(OC)cc3)c2=O)cc1	52*	17	18	54*	36	-14
Cc1ccc(-c2nn3c(C)nnc3s2)cc1NC(=O)c1ccc(-c2ccc(Cl)cc2Cl)o1	-34	0	100*	26	/	-100
SMILES	TWEAK Fn14 block	LMP1 NFkB inh	TRPM1 prom inh	TROY NFkB inh	LGR2 antag	MITF TRPM1 HTS
C[C@@H]1CN([C@@H](C)CO)C(=O)c2cc(NC(=O)Nc3ccc4c(c3)OCO4)ccc2O[C@H]1CN(C)Cc1ccc(-c2ccccc2)cc1	/	/	/	/	22	/
CN(C)c1cc(NC(=O)CNC(C)(C)C)c2ccccc2n1	51*	0	6	-2	0	/
CCN(CC)S(=O)(=O)c1cccc(-n2c(O)c(C=Nc3ccccc3C(=O)O)c3ccccc3c2=O)c1	53*	58*	54	42	14	-53
CN(C)CC(=O)N[C@@H]1CC[C@H](CCn2cc(C3CC3)nn2)O[C@H]1CO	/	/	/	/	-1	/
COC(=O)c1nn(-c2nc(-c3cccc(OC)c3)cc(C(F)(F)F)n2)cc1[N+](=O)[O-]	-23	-8	14	58*	14	-20
C[C@H]1CCCCO[C@H](CN(C)S(=O)(=O)c2cn(C)cn2)[C@@H](C)CN([C@@H](C)CO)C(=O)c2cc(N(C)C)ccc2O1	/	/	/	/	7	/
Cc1cc(C)n(-c2cc(C(C)(C)C)nc3c(-c4ccccc4)cnn23)n1	-1	-31	-121	23	-94	121*
CC(=O)N[C@H]1CC[C@@H](CCNC(=O)C2CCCCC2)O[C@H]1CO	/	/	/	/	8	/
Cc1ccc(C(=O)Nc2sc(C)c(-c3ccccc3)c2C(N)=O)cc1[N+](=O)[O-]	98*	15	18	87*	/	-19
CCc1c(C)nc2cc(-c3ccc(OC)c(OC)c3)nn2c1NCC1CC1	12	80*	-22	9	/	23
CN(C(=O)CSc1ncnc2ccccc12)C1CCCCC1	-14	-38	-101	-57	-67	104*
OCCNC(=S)NCCc1ccccc1	1	-10	7	-23	11	-5
O=C(CCCc1ccccc1)c1ccccc1	-39	-8	/	-25	-48	92*
Cc1ccccc1Nc1nc(N)nc(CSc2ccc(F)cc2)n1	2	-26	-90	1	-158	89*
O=C(NCc1ccncc1)Nc1ccc2c(c1)OCO2	-10	3	-6	-9	11	4
Cc1cc(C(=O)COC(=O)c2n[nH]c3ccccc23)c(C)n1CC1CCCO1 (stereo unspecified)	82*	14	-15	60*	?	15
C[C@@H]1CN([C@@H](C)CO)C(=O)c2cc(Br)cnc2O[C@H]1CN(C)S(=O)(=O)c1ccc(F)cc1	/	/	/	/	10	/
COC(=O)c1ccc(NC(=O)c2cn(-c3cccc(C)n3)cn2)cc1	-29	3	-22	-2	/	21
COC(=O)C1=C(C(=O)c2ccccc2)C(c2ccccc2)n2nnnc2N1 (stereo unspecified)	1	63*	-20	-13	-9	29
CCCNc1nc(=S)n(-c2ccccc2)c(C)c1C(C)=O	-22	-15	-4	-1	7	4
O=C(C1CC1)N1[C@H](CO)[C@@H]2c3ccccc3N(S(=O)(=O)c3ccc(F)cc3)C[C@@H]21	/	/	/	/	-10	/
